Assay [1] in a line: qHTS assay for small molecule agonists of the p53 signaling pathway (AID 651631; calls by dose curve; further: nearly all actives have a fitted effect of over 15% in size; further: potency means the concentration at half of the fitted maximal effect). In a few lines:
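Readout was fluorescence from the LiveBLAzer FRET substrate, applied for 2 h at room temperature after 16 h compound exposure at 37 °C. Cells were the p53RE-bla HCT-116 line, with beta-lactamase driven by p53 response elements.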

Assay [2] can be described thus: qHTS assay for small molecules that induce genotoxicity in human embryonic kidney cells expressing luciferase-tagged ATAD5 (AID 651632). Further: nearly all actives have a fitted effect of over 15% in size. Further: potency means the concentration at half of the fitted maximal effect. In a few lines:
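DMSO vehicle served as the control. HEK293T reporter cells, 16 hr at 37C, then 30 min Amplite at room temperature; ATAD5 induction is measured as luciferase activity.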

The nature of assay [3]: qHTS assay for small molecule agonists of the p53 signaling pathway - cell viability (AID 651633; calls by dose curve; further: nearly all actives have a fitted effect of over 30% in size; further: potency means the concentration at half of the fitted maximal effect). The method, boiled down:
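Viability counter-read: CellTiter-Glo luminescence (30 min, room temperature) in the same p53RE-bla plates. These plates had been exposed to compounds for 16 h at 37 C.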

Assay [4] is described as follows: qHTS assay for small molecules that induce genotoxicity in human embryonic kidney cells expressing luciferase-tagged ATAD5 - cell viability (AID 651634; calls by dose curve; further: nearly all actives have a fitted effect of over 25% in size). In a few lines:
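Here HEK293T cells with the ATAD5 luciferase reporter are incubated with test compounds for 15.5 hr, and cytotoxicity is then gauged by measuring protease activity in live cells using fluorescence.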

A short description of assay [5]: qHTS assay for small molecule disruptors of the mitochondrial membrane potential - cell viability (AID 720634; calls by dose curve;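 further: human HepG2 liver cancer cells; series mostly up to about 83 µM; nearly all actives have a fitted effect of over 20% in size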). In a few lines:
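Viability of HepG2 cells is scored from ATP content by luminescence; cells are exposed to compound for 1 hr at 37 C and 5% CO2, then dosed with m-MPI dye before the CellTiter-Glo reagent.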

A short description of assay [6]: qHTS assay for small molecule disruptors of the mitochondrial membrane potential (AID 720635). Further: potency means the concentration at half of the fitted maximal effect. The method, boiled down:
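Mitochondrial membrane potential tracked with Mito-MPS dye, red aggregates (ex 540/em 590 nm) against green monomers (ex 490/em 535 nm). Compound treatment 1 hr at 37C, dye 30 min in HepG2.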

Assay [7] in a line: qHTS assay to test for compound auto fluorescence at 590 nm (red) in HepG2 cells (AID 720674). Further: potency means the concentration at half of the fitted maximal effect. The method, boiled down:
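Red autofluorescence (Ex/Em 540/590 nm, Rose Bengal sodium equivalents) was measured in HepG2 cells, 2,000 per well in MEM plus 10% FBS, plated overnight at 37 C. Readings were taken 1 hr after adding 23 nL compound or DMSO, at 37 C and 5% CO2.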

Assay [8] is described as follows: qHTS assay to test for compound auto fluorescence at 460 nm (blue) in HEK293 cells (AID 720678). In a few lines:
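HEK293, 2,000 cells/well, 10% dialyzed FBS; attach 4-5 hr 37C; pin compound or DMSO; o/n 37C/5% CO2; fluorescence 405/460 nm; triamterene-equivalent units.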

Assay [9] can be described thus: qHTS assay to test for compound auto fluorescence at 590 nm (red) in HEK293 cells (AID 720679). Further: potency means the concentration at half of the fitted maximal effect. The method, boiled down: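 Intensity at 540nm excitation and 590nm emission is reported as Rose Bengal sodium-equivalent autofluorescence. Measurements followed overnight exposure (37C, 5% CO2) of HEK293 cells, 2,000 per well, to 23 nL compound.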
The nature of assay [10]: qHTS assay to test for compound auto fluorescence at 535 nm (green) in HepG2 cells (AID 720675).

Several values for one entry are separate records, joined by “and”; a condition that tells them apart may be missing. Identical values can stand only once. Records with an inconclusive call do not appear. Activity calls are given as the source filed them. Unless noted, the call rests on the fitted dose curve; in most records, active means well fitted curve in the direction sought with a large enough effect in the repeat runs; inconclusive means weak or mixed curves; inactive means no such curve, though single readings can be large; an effect the other way counts as inactive or inconclusive.
On the % scale 0 is the no-effect control and ±100 the full control effect; tags describe the fitted curve by direction and shape or compound fluorescence and quenching.

`O=C(O)c1ccc(O)cc1`: the Potency entry in [1], in [2], in [3], in [4], in [5] and in assay [6] was “inactive” in each case. Besides, the Potency entry in [7] and in assay [9] was “inactive” throughout. Further, in assay [8], the molecule was called inactive.
With `CC(=O)[C@@]1(O)CC[C@H]2[C@@H]3C[C@H](C)C4=CC(=O)C=C[C@]4(C)[C@@]3(F)[C@@H](O)C[C@@]21C`, the Potency result in [1], in assay [2], in assay [3], in assay [4], in [5] and in assay [7] was “inactive” throughout. Besides, the Potency result in [9] is “inactive”. Besides, the call in assay [8] was inactive.
As to `c1ccc2ncccc2c1`, the Potency entry in assay [1], in assay [2], in assay [3], in assay [4], in assay [5] and in [6] was “inactive” each time. Moreover, the Potency entry in assay [7] was “inactive”. The molecule was called inactive in assay [8].
Regarding `c1ccc2c(c1)[nH]c1ccccc12`, the Potency result in [1], in [2], in [3], in [4], in assay [7] and in [10] was “inactive” each time. In assay [6], the Potency is 19 µM (active) and 21.7 µM (active). The molecule was classed as inactive in [8].
For the molecule `CC/C(=C(/CC)c1ccc(O)cc1)c1ccc(O)cc1`, the Potency in assay [1] is 9.44 µM (active) and 13.6 µM (active) and 15.4 µM (active); in assay [3], 60.6 µM (active); in assay [6] it was 7.5 µM (active) and 6.06 µM (active) and 10.9 µM (active). The Potency result in assay [4], in assay [5], in assay [7], in assay [10] and in [9] was “inactive” in each case. Moreover, the call in assay [8] was inactive.
Take `CC(C)(C)c1cccc(C(C)(C)C)c1O`: the Potency result in assay [1], in assay [2], in assay [3], in [4], in [5] and in assay [7] was “inactive” each time. In addition, the Potency entry in assay [9] is “inactive”. Besides, the Potency in assay [6] is 16.8 µM (active) and 15.4 µM (active). The molecule was called inactive in [8].
With `c1ccc2c(c1)ccc1cc3c(ccc4ccccc43)cc12`, the Potency in [1] is 12.1 µM (active); in assay [2], 853 nM (active) and 959 nM (active). For the same molecule, the Potency result in assay [3], in assay [4], in [5], in [6], in [7] and in assay [9] was “inactive” throughout. Moreover, in assay [8], the result was inactive.
Take `Cc1ccc([N+](=O)[O-])c(C)c1`: the Potency entry in assay [1], in assay [2], in [3], in [4], in [5] and in assay [6] was “inactive” each time. Besides, the Potency entry in assay [7] and in [9] was “inactive” throughout. In addition, in assay [8], the outcome was inactive.
As for `CCc1cccc2c3c([nH]c12)C(CC)(CC(=O)O)OCC3` (configuration not stated), the Potency result in assay [1], in [2], in assay [3], in [4], in [5] and in [7] was “inactive” in each case. In assay [8], the call was inactive.
Turning to `C=CCNCC=C`, the Potency entry in assay [1], in [2], in assay [3], in [4], in assay [7] and in assay [10] was “inactive” in each case. Moreover, the call in assay [8] was inactive.
Consider `[Na+]`, for which the Potency result in [1], in [2], in assay [3], in [4], in assay [5] and in assay [6] was “inactive” each time. Further, the Potency entry in [7] and in [9] was “inactive” in each case. Further, the result in [8] was inactive.
Regarding `C[C@]12CC[C@@H]3c4ccc(O)cc4CC[C@H]3[C@@H]1CC[C@@H]2O`, the Potency in assay [1] is 13.3 µM (active) and 19.3 µM (active) and 9.69 µM (active); in [6] it was 26.6 µM (active) and 30.6 µM (active) and 17.2 µM (active). In addition, the Potency result in assay [2], in [3], in assay [5] and in assay [7] was “inactive” each time. Further, the molecule was called inactive in assay [8].
As for `CN1CCOCC1`, the Potency entry in assay [1], in assay [3], in assay [4], in [5], in assay [6] and in assay [7] was “inactive” throughout. Besides, the Potency entry in assay [10] and in assay [9] was “inactive” in each case. The molecule was classed as inactive in assay [8].
In the case of `IC(I)I`, the Potency result in [1], in assay [2], in assay [3], in assay [4], in [7] and in assay [10] was “inactive” each time. Further, the result in [8] was inactive.
With `OC[C@@H](O)[C@@H](O[C@@H]1O[C@H](CO)[C@H](O)[C@H](O)[C@H]1O)[C@H](O)[C@@H](O)CO`, the Potency result in assay [1], in assay [2], in assay [3], in assay [4], in assay [5] and in assay [6] was “inactive” each time. Also, the Potency entry in [7] and in assay [9] was “inactive” throughout. Besides, the molecule was classed as inactive in assay [8].
For `Nc1ccc2c(O)cc(S(=O)(=O)O)cc2c1`, the Potency in assay [1] is 4.86 µM (active) and 2.43 µM (active). The Potency result in [2], in assay [3], in assay [4], in [5], in [7] and in [10] was “inactive” in each case. The Potency result in assay [9] was “inactive”. Also, in assay [8], the result was inactive.
On to `C=C[Si](OCCOC)(OCCOC)OCCOC`, for which the Potency entry in [1], in assay [2], in assay [3], in assay [4], in [5] and in [7] was “inactive” each time. Also, the Potency entry in assay [10] and in assay [9] was “inactive” in each case. Moreover, the molecule was called inactive in [8].
Take `COC(=O)CC(=O)OC`: the Potency entry in assay [1], in [2], in assay [3], in assay [4], in assay [5] and in assay [6] was “inactive” in each case. Besides, the Potency result in assay [7] and in assay [9] was “inactive” each time. In addition, the result in assay [8] was inactive.
`CCCCCCCCCCCCCO`: the Potency result in assay [1], in [2], in [3], in assay [4], in [5] and in [6] was “inactive” in each case. Besides, the Potency entry in assay [7] and in assay [9] was “inactive” throughout. The molecule was classed as inactive in assay [8].
For the molecule `COc1cc([C@H]2Oc3cc([C@H]4Oc5cc(O)cc(O)c5C(=O)[C@@H]4O)ccc3O[C@@H]2CO)ccc1O`, the Potency result in [1], in assay [2], in assay [3], in assay [4], in [7] and in assay [10] was “inactive” in each case. Besides, the Potency result in assay [9] was “inactive”. In addition, the Potency in assay [6] was 29.8 µM (active) and 21.6 µM (active). Further, in assay [8], the molecule was classed as inactive.
In the case of `O=C(O)CCCCCCCCCCCC(=O)O`, the Potency result in [1], in assay [2], in assay [3], in assay [4], in [5] and in assay [6] was “inactive” throughout. In addition, the Potency entry in assay [7] and in [9] was “inactive” each time. For the same molecule, the result in [8] was inactive.
For `C=CCOC(=O)C(=C)C`, the Potency entry in assay [1], in [2], in assay [3], in assay [4], in [5] and in assay [6] was “inactive” throughout. Further, the Potency entry in assay [7] and in [9] was “inactive” each time. For the same molecule, the result in assay [8] was inactive.
Consider `CCCCCC=O`, for which the Potency result in [1], in [2], in assay [3], in assay [4], in assay [5] and in [7] was “inactive” in each case. Also, the Potency result in assay [10] and in [9] was “inactive” throughout. Moreover, the molecule was classed as inactive in assay [8].
Take `C1COCCN1`: the Potency entry in assay [1], in assay [2], in assay [3], in assay [4], in assay [5] and in assay [6] was “inactive” each time. Moreover, the Potency result in assay [7] and in assay [9] was “inactive” in each case. For the same molecule, the molecule was called inactive in [8].
Regarding `O=C1OC2(c3ccccc31)c1cc(I)c(O)c(I)c1Oc1c2cc(I)c(O)c1I`, the Potency entry in assay [1], in assay [2], in assay [3] and in assay [5] was “inactive” throughout. For the same molecule, the Potency in assay [7] is 11.2 µM (active) and 20 µM (active) and 17.8 µM (active); in assay [9], 17.8 µM [fluorescent] (active) [middle of 4 runs]. Besides, the outcome in [8] was inactive.

The record behind these values is PubChem BioAssay (Tox21).
